Drawing on PubChem BioAssay AID2205 (University of Pittsburgh Molecular Library Screening Center, 2009), this text covers % Hoechst-high responders, % tubulin-high responders and toxicity for 41 compounds.

The campaign covered roughly 200,000 compounds. About 1,600 (0.8%) were called active.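 How the source made its calls: active means plate Z-score above 3 for both tubulin-high and condensed-nucleus cell shares, with cell loss under 80%, at 10 µM; inactive means the rest, inconclusive results apart.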 The full list was thinned out, with actives kept by preference.

The experiment is described as follows: tubulin staining increase by stabilizing compounds – imaging, high-content imaging, primary screen (AID 2205).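 On % tubulin-high responders: anti alpha tubulin signal scored within the nucleus-defined area of each cell.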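 On toxicity: 0% = mean cell density of plate MIN control wells and 100% = no cells.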 The note with it: HeLa tubulin immunostaining HCS, 24 h, at 10 µM; % Hoechst-high responders: measured here: nuclear condensation Hoechst responders, stronger effect = higher value, share of cells brighter than vehicle mean+2SD; % tubulin-high responders: stronger effect = higher value, share of cells brighter than vehicle mean+2SD; toxicity: measured here: cytotoxicity by cell density.
For the compound `CCOc1ccc(NC(=S)N2CCC(N(C)CC3CCCO3)CC2)cc1` (stereo not drawn), the % Hoechst-high responders came out at 1.17%, the % tubulin-high responders is 2.22% (inactive) and the toxicity worked out at 7.25%.

In the case of `CC(C)n1c(=O)[nH]c2cc(C(=O)Nc3ccccc3)ccc21`, the % Hoechst-high responders was 0.954%, the % tubulin-high responders is 1.61% (inactive) and the toxicity came to 1.51%.

Turning to `Cc1[nH]n(-c2ccccc2)c(=O)c1/C=N/NC(=O)c1ccoc1C`, the % Hoechst-high responders worked out at 1.51%, the % tubulin-high responders was 1.79% (inactive) and the toxicity was found to be 2.88%.

Consider `CN(NC(=O)c1ccccc1F)c1nc(C(F)(F)F)nc2ccccc12`, for which the % Hoechst-high responders turned out to be 59.1%, the % tubulin-high responders was 12.1% (active) and the toxicity stood at 32.2%.

As for `CC(C)(C)c1nc2ccccc2c(=O)n1N1C(=O)c2ccccc2C1=O`, the % Hoechst-high responders was determined as 13.9%, the % tubulin-high responders was 28.9% (active) and the toxicity was found to be 37.9%.

For `Cc1ccc(NC(=O)CC2S/C(=N/N=C3\CCCc4ccccc43)NC2=O)cc1` (stereo not drawn), the % Hoechst-high responders came to 2.08%, the % tubulin-high responders was 1.84% (inactive) and the toxicity was 8.37%.

In the case of `COc1ccc(C(=O)N2CCc3cc(OC)c(OC)cc3C2c2cccc([N+](=O)[O-])c2)cc1` (stereo not drawn), the % Hoechst-high responders worked out at 33.6%, the % tubulin-high responders is 45.1% (active) and the toxicity worked out at 30.8%.

Regarding `Cc1ccc(/C=N/NC(=O)c2sccc2OCc2ccc(F)cc2)cc1`, the % Hoechst-high responders was found to be 18.4%, the % tubulin-high responders was 39.2% (active) and the toxicity stood at 68.8%.

For the compound `Cc1ccc(S(=O)(=O)N(C)C)cc1NC(=O)COC(=O)C1COc2ccccc2O1` (stereo not drawn), the % Hoechst-high responders was 2.45%, the % tubulin-high responders was 3.07% (inactive) and the toxicity was 5.9%.

For `COCC(C)n1c(C)cc(C(=O)COc2ccc(C)nc2[N+](=O)[O-])c1C` (stereo not drawn), the % Hoechst-high responders was determined as 1.67%, the % tubulin-high responders was 1.5% (inactive) and the toxicity was 6.06%.

Regarding `COc1cccc(C(=O)Nc2ccc(N3CCCC3)cc2)c1`, the % Hoechst-high responders is 30.7%, the % tubulin-high responders was 25.7% (active) and the toxicity worked out at 50.6%.

Take `Cc1ccc2nc(-c3ccccn3)cc(C(=O)Nc3ccc4c(c3)OCO4)c2c1`: the % Hoechst-high responders came to 2.11%, the % tubulin-high responders is 3.85% (inactive) and the toxicity is 5.75%.

As to `CCc1ccc(NC(=O)CC2C(=O)NCCN2C(=S)Nc2ccccc2)cc1` (stereo not drawn), the % Hoechst-high responders came to 3%, the % tubulin-high responders was 3.9% (inactive) and the toxicity came to 11.2%.

For `COc1ccc(C2=NN(C(=O)CCC(=O)O)C(c3cccs3)C2)cc1OC` (stereo not drawn), the % Hoechst-high responders was 0.575%, the % tubulin-high responders is 2.36% (inactive) and the toxicity is 4.5%.

With `COc1ccc([N+](=O)[O-])cc1NC(=O)CC1SC(=Nc2cccc(C)c2C)N(/N=C(\C)c2ccc(C)cc2)C1=O` (stereo not drawn), the % Hoechst-high responders was found to be 1.74%, the % tubulin-high responders was 1.39% (inactive) and the toxicity is 6.54%.

For the compound `CCCCNC(=O)CSc1nc2n[nH]c(C)c2c(=N)n1-c1cccc(Cl)c1C`, the % Hoechst-high responders worked out at 2.38%, the % tubulin-high responders is 2% (inactive) and the toxicity worked out at 5.31%.

In the case of `N=C1C(c2nc3ccccc3s2)=C(O)CN1NC(=O)c1ccc([N+](=O)[O-])cc1`, the % Hoechst-high responders was 1.37%, the % tubulin-high responders is 9.65% (inactive) and the toxicity amounted to 4.7%.

For `O=C(COC(=O)C1CCCCC1)Nc1ccc([N+](=O)[O-])cc1`, the % Hoechst-high responders came to 1.85%, the % tubulin-high responders was 1.8% (inactive) and the toxicity is 7.95%.

In the case of `CCc1cc2cc(OC)ccc2nc1SCC(=O)Nc1cc(OC)c(OC)cc1C(=O)O`, the % Hoechst-high responders was 1.91%, the % tubulin-high responders was 2.13% (inactive) and the toxicity was found to be 7.82%.

As to `Cc1ccsc1C(=O)N/N=C/c1ccc([N+](=O)[O-])cc1`, the % Hoechst-high responders is 2.36%, the % tubulin-high responders is 3.58% (inactive) and the toxicity turned out to be 0.132%.

With `O=C(NNC(=S)NCc1ccco1)C(c1ccccc1)c1ccccc1`, the % Hoechst-high responders was determined as 2.12%, the % tubulin-high responders was 1.06% (inactive) and the toxicity worked out at 3.3%.

For the compound `Cc1ccc(-c2cc(=O)c3ccc(Cl)cc3[nH]2)cc1`, the % Hoechst-high responders worked out at 1.34%, the % tubulin-high responders was 2.15% (inactive) and the toxicity was determined as 1.49%.

Consider `COc1ccc(C)cc1NC(=O)CSc1nnc(CC(=O)Nc2ccccc2F)n1C`, for which the % Hoechst-high responders was 1.3%, the % tubulin-high responders is 2.49% (inactive) and the toxicity was 3.08%.

For `Cc1ccc(-c2cc(=O)c3ccc(F)cc3[nH]2)cc1`, the % Hoechst-high responders amounted to 14.3%, the % tubulin-high responders is 22.4% (active) and the toxicity was determined as 28.4%.

In the case of `COc1ccc(CC(NC(C)=O)C(=O)NC2CCN(C(=O)C3CC3)CC2)cc1OC` (stereo not drawn), the % Hoechst-high responders came to 1.12%, the % tubulin-high responders was 2.29% (inactive) and the toxicity amounted to 9.53%.

Take `COc1ccc(-c2cc(C(=O)NCc3ccco3)no2)cc1OC`: the % Hoechst-high responders was 1.41%, the % tubulin-high responders was 1.62% (inactive) and the toxicity came to 8.27%.

Take `COC(=O)CNC(=O)c1ccccc1F`: the % Hoechst-high responders stood at 1.58%, the % tubulin-high responders was 0.975% (inactive) and the toxicity is 9.24%.

In the case of `Cc1ccc(CNC(=O)C2CC(c3ccccc3[N+](=O)[O-])=NO2)o1` (stereo not drawn), the % Hoechst-high responders was 2.18%, the % tubulin-high responders was 1.45% (inactive) and the toxicity came out at 2.23%.

Consider `CCN1CCN(C(=O)c2ccccc2N(C)S(=O)(=O)c2ccc(C)cc2)CC1`, for which the % Hoechst-high responders is 1.51%, the % tubulin-high responders was 2.85% (inactive) and the toxicity stood at 4.04%.

Turning to `Oc1ccc(Cl)cc1/C=N/c1nc2ccccc2[nH]1`, the % Hoechst-high responders stood at 3.67%, the % tubulin-high responders is 2.45% (inactive) and the toxicity amounted to 20.5%.

In the case of `CCCCCCCC1(C)NC(=O)N(CC(=O)Nc2cc(C)on2)C1=O` (stereo not drawn), the % Hoechst-high responders was 2.15%, the % tubulin-high responders is 3.92% (inactive) and the toxicity was 9.17%.

Regarding `CCOc1[nH]n(-c2ccc(Cl)cc2)c(=O)c1C=Nc1ccc(O)cc1`, the % Hoechst-high responders was 12.9%, the % tubulin-high responders was 33.2% (active) and the toxicity is 43.1%.

On to `COc1ccccc1C1SCCN1C(=O)c1ccc([N+](=O)[O-])cc1` (stereo not drawn), for which the % Hoechst-high responders is 3.5%, the % tubulin-high responders is 3.9% (inactive) and the toxicity is 3.11%.

On to `COc1ccccc1NC1=NC(c2ccc(Cl)cc2)N=C(N)N1` (stereo not drawn), for which the % Hoechst-high responders is 46.7%, the % tubulin-high responders is 18% (active) and the toxicity amounted to 42.6%.

As to `O=C(COC(=O)c1cc(S(=O)(=O)N2CCCCC2)ccc1Cl)NCc1ccco1`, the % Hoechst-high responders is 2.04%, the % tubulin-high responders is 2.32% (inactive) and the toxicity was determined as 4.83%.

Turning to `O=C(Nc1ccn(Cc2ccccc2)n1)c1cccc(F)c1`, the % Hoechst-high responders was found to be 3.02%, the % tubulin-high responders is 4.62% (inactive) and the toxicity was 3.61%.

On to `COC(=O)c1ccccc1NS(=O)(=O)c1ccc2[nH]c(=O)[nH]c2c1`, for which the % Hoechst-high responders was determined as 5.36%, the % tubulin-high responders was 4.9% (inactive) and the toxicity is 0.144%.

Take `O=C(CCN1C(=O)/C(=C/c2cccs2)SC1=S)NNC(=O)c1cccc(O)c1`: the % Hoechst-high responders is 1.28%, the % tubulin-high responders was 1.78% (inactive) and the toxicity came out at 8.2%.

As to `COC(=O)CSC1=C(C#N)C(c2ccccc2OC)C(C(=O)OC)C(=O)N1` (stereo not drawn), the % Hoechst-high responders stood at 1.9%, the % tubulin-high responders was 3.79% (inactive) and the toxicity came out at 6.69%.

Consider `CCc1ccccc1NC(=O)Cc1cn(C)c2ccccc12`, for which the % Hoechst-high responders stood at 1.88%, the % tubulin-high responders was 2.42% (inactive) and the toxicity stood at 1.32%.

Consider `COc1ccc(-n2cc(CN(C)Cc3n[nH]c(=O)[nH]3)c(-c3cccc(F)c3)n2)cc1`, for which the % Hoechst-high responders was found to be 0.946%, the % tubulin-high responders was 1.61% (inactive) and the toxicity is 7.39%.
